Measured values as given in PubChem BioAssay AID1159580 (chemical genetic matrix, 2015).
Where “and” joins values, the source holds several entries; their conditions need not be identical. Equal entries are not always repeated. Screen size: about 5,500 compounds; about 2,000 (36%) were called active. About 18% were inconclusive and are not listed. Rule as the data show it: active = normalized growth mostly below about 0.91 (no sharp cut-off); inconclusive = no clear call, values can overlap the other calls; inactive = mostly above about 0.92. The list shows a part of the results.

Assay: chemical genetic growth profiling, strain panel (AID 1159580);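 also: tested at 20 µM; growth read once vehicle control cultures reached saturation at 30 °C; 1 = growth at the plate median or of vehicle wells; lower values mean less growth of the strain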
Details: S. cerevisiae deletion strains, growth OD
[1] = locus YDR150W, strain NUM1, stronger effect = lower value
[2] = locus YGR229C, strain SMI1, stronger effect = lower value
[3] = locus YMR307W, strain GAS1, stronger effect = lower value
[4] = locus YNL153C, strain GIM3, stronger effect = lower value
[5] = locus YNL322C, strain KRE1, stronger effect = lower value
[6] = locus YPL055C, strain LGE1, stronger effect = lower value

Measured: normalized growth

Cc1c(C)c2c(c(C)c1O)CCC(C)(CN1CCN(c3cc(N4CCCC4)nc(N4CCCC4)n3)CC1)O2 (centres undefined)
active: locus YAL040C, strain CLN3, stronger effect = lower value 0.579 | locus YER002W, strain NOP16, stronger effect = lower value 1.15 [resistant] | locus YNL175C, strain NOP13, stronger effect = lower value 1.09 [resistant]
inactive: locus YCL061C, strain MRC1 (second series), stronger effect = lower value 0.993 | [1] 0.997 | locus YDR363W, strain ESC2, stronger effect = lower value 0.96 | [2] 0.944 | locus YJR075W, strain HOC1, stronger effect = lower value 0.959 | [3] 1 | locus YNL128W, strain TEP1, stronger effect = lower value 1.07 | [4] 0.995 | locus YNL197C, strain WHI3, stronger effect = lower value 1.08 | locus YNL224C, strain SQS1, stronger effect = lower value 1.07 | [5] 0.961 | locus YOR083W, strain WHI5 (second series), stronger effect = lower value 1.04 | [6] 0.891

Cc1c(C)c2c(c(C)c1O)CCC(C)(CCCC(C)CCCC(C)CCCC(C)C)O2 (centres undefined)
inactive: locus YAL021C, strain ccr4, stronger effect = lower value 1 | locus YAL026C, strain drs2, stronger effect = lower value 0.972 | locus YAL030W, strain snc1, stronger effect = lower value 0.983 | locus YBL061C, strain skt5, stronger effect = lower value 0.989 | locus YBR009C, strain hhf1, stronger effect = lower value 0.965 | locus YBR021W, strain FUR4, stronger effect = lower value 1.03 | locus YBR023C, strain chs3, stronger effect = lower value 0.988 | locus YBR171W, strain sec66, stronger effect = lower value 0.986 | locus YBR229C, strain ROT2, stronger effect = lower value 1 | locus YBR231C, strain swc5, stronger effect = lower value 0.935 | locus YBR279W, strain paf1, stronger effect = lower value 0.99 | locus YCL011C, strain gbp2, stronger effect = lower value 0.972 | locus YCL016C, strain dcc1, stronger effect = lower value 0.982 | locus YCL029C, strain bik1, stronger effect = lower value 1 | locus YCL061C, strain MRC1, stronger effect = lower value 0.987 | locus YCL069W, strain vba3, stronger effect = lower value 0.988 | locus YCR088W, strain abp1, stronger effect = lower value 0.985 | locus YDL005C, strain med2, stronger effect = lower value 0.983 | locus YDL035C, strain GPR1, stronger effect = lower value 1.02 | locus YDL040C, strain nat1, stronger effect = lower value 0.99 | locus YDL074C, strain BRE1, stronger effect = lower value 1.02 | locus YDL101C, strain DUN1, stronger effect = lower value 1.01 | locus YDL134C, strain PPH21, stronger effect = lower value 1.01 | locus YDL185W, strain tfp1, stronger effect = lower value 1 | locus YDL192W, strain arf1, stronger effect = lower value 1.02 | locus YDR001C, strain nth1, stronger effect = lower value 0.981 | locus YDR069C, strain doa4, stronger effect = lower value 0.968 | locus YDR101C, strain arx1, stronger effect = lower value 1.01 | locus YDR137W, strain rgp1, stronger effect = lower value 0.966 | [1] 1.01 | locus YDR159W, strain sac3, stronger effect = lower value 0.956 | locus YDR162C, strain NBP2, stronger effect = lower value 0.993 | locus YDR195W, strain ref2 0.949 | locus YDR297W, strain sur2, stronger effect = lower value 0.978 | locus YDR318W, strain mcm21, stronger effect = lower value 1 | locus YDR334W, strain swr1, stronger effect = lower value 0.985 | locus YDR335W, strain msn5, stronger effect = lower value 0.988 | locus YDR388W, stronger effect = lower value 0.976 | locus YDR392W, strain spt3, stronger effect = lower value 0.929 | locus YDR502C, strain sam2, stronger effect = lower value 0.987 | locus YEL003W, strain gim4, stronger effect = lower value 0.979 | locus YEL037C, strain rad23, stronger effect = lower value 0.987 | locus YEL061C, strain CIN8 (second series), stronger effect = lower value 0.983 | locus YEL061C, strain CIN8, stronger effect = lower value 1.01 | locus YER015W, strain faa2, stronger effect = lower value 0.986 | locus YER016W, strain bim1, stronger effect = lower value 0.975 | locus YER110C, stronger effect = lower value 1 | locus YER111C, strain swi4, stronger effect = lower value 0.985 | locus YER155C, strain BEM2 (second series), stronger effect = lower value 0.97 | locus YER155C, strain BEM2, stronger effect = lower value 1 | locus YER167W, strain BCK2, stronger effect = lower value 1.01 | locus YFR010W, strain ubp6, stronger effect = lower value 0.988 | locus YGL078C, strain dbp3, stronger effect = lower value 0.999 | locus YGL086W, strain mad1, stronger effect = lower value 1.02 | locus YGL167C, strain pmr1, stronger effect = lower value 0.968 | locus YGL173C, strain kem1, stronger effect = lower value 0.985 | locus YGL227W, strain vid30, stronger effect = lower value 0.977 | locus YGL240W, strain doc1, stronger effect = lower value 0.981 | locus YGL248W, strain PDE1, stronger effect = lower value 1.01 | locus YGL253W, strain hxk2, stronger effect = lower value 0.995 | locus YGR078C, strain PAC10, stronger effect = lower value 1 | locus YGR135W, strain pre9, stronger effect = lower value 1.02 | [2] 1.02 | locus YGR252W, strain gcn5, stronger effect = lower value 0.95 | locus YHR013C, strain ard1, stronger effect = lower value 0.928 | locus YHR027C, strain rpn1, stronger effect = lower value 0.993 | locus YHR030C, strain SLT2, stronger effect = lower value 1.01 and 0.996 | locus YHR079C, strain IRE1 (second series), stronger effect = lower value 1 | locus YHR079C, strain IRE1, stronger effect = lower value 1.02 | locus YHR094C, strain hxt1, stronger effect = lower value 1 | locus YHR129C, strain ARP1, stronger effect = lower value 1.01 | locus YHR142W, strain chs7, stronger effect = lower value 0.994 | locus YHR200W, strain rpn10, stronger effect = lower value 0.995 | locus YIL066C, strain RNR3, stronger effect = lower value 1.01 | locus YIL073C, strain SPO22, stronger effect = lower value 1.05 | locus YIL125W, strain kgd1, stronger effect = lower value 1.03 | locus YIR030C, strain dcg1, stronger effect = lower value 0.997 | locus YJL092W, strain hpr5, stronger effect = lower value 0.975 | locus YJL095W, strain BCK1 (second series), stronger effect = lower value 0.989 | locus YJL095W, strain BCK1, stronger effect = lower value 0.998 and 1 | locus YJL115W, strain asf1, stronger effect = lower value 0.985 | locus YJL129C, strain trk1, stronger effect = lower value 1.02 | locus YJL134W, strain LCB3, stronger effect = lower value 1 | locus YJL154C, strain vps35, stronger effect = lower value 0.987 | locus YJL164C, strain tpk1, stronger effect = lower value 1.01 | locus YJL166W, strain qcr8, stronger effect = lower value 0.993 | locus YJL168C, strain set2, stronger effect = lower value 1 | locus YJL187C, strain SWE1 (second series), stronger effect = lower value 0.997 | locus YJL187C, strain SWE1, stronger effect = lower value 0.982 | locus YJR043C, strain POL32, stronger effect = lower value 1 | locus YJR066W, strain TOR1, stronger effect = lower value 0.972 | locus YKL009W, strain mrt4, stronger effect = lower value 0.969 | locus YKL068W, stronger effect = lower value 0.993 | locus YKL085W, strain MDH1 (second series), stronger effect = lower value 0.99 | locus YKL085W, strain MDH1, stronger effect = lower value 0.99 | locus YKL160W, strain elf1, stronger effect = lower value 1.01 | locus YKL190W, strain CNB1, stronger effect = lower value 1 | locus YKR001C, strain vps1, stronger effect = lower value 0.996 | locus YKR026C, strain gcn3, stronger effect = lower value 0.986 | locus YKR091W, strain srl3, stronger effect = lower value 0.982 | locus YLL001W, strain dnm1, stronger effect = lower value 0.983 | locus YLL026W, stronger effect = lower value 0.982 | locus YLL041C, strain sdh2, stronger effect = lower value 0.985 | locus YLR027C, strain aat2, stronger effect = lower value 0.993 | locus YLR039C, strain RIC1, stronger effect = lower value 1.02 | locus YLR058C, strain SHM2, stronger effect = lower value 1 | locus YLR102C, strain apc9, stronger effect = lower value 1 | locus YLR113W, strain HOG1, stronger effect = lower value 0.966 | locus YLR221C, strain rsa3, stronger effect = lower value 1.01 | locus YLR258W, strain gsy2, stronger effect = lower value 0.967 | locus YLR262C, strain YPT6 (second series), stronger effect = lower value 0.98 | locus YLR262C, strain YPT6, stronger effect = lower value 1.01 | locus YLR268W, strain sec22, stronger effect = lower value 1.01 | locus YLR320W, strain mms22, stronger effect = lower value 0.988 | locus YLR330W, strain CHS5, stronger effect = lower value 1 | locus YLR342W, strain FKS1 (second series), stronger effect = lower value 1.02 | locus YLR342W, strain FKS1, stronger effect = lower value 0.978 | locus YLR357W, strain rsc2, stronger effect = lower value 1 | locus YLR370C, strain arc18, stronger effect = lower value 0.995 | locus YLR371W, strain rom2, stronger effect = lower value 1.04 | locus YLR384C, strain iki3, stronger effect = lower value 0.978 | locus YLR418C, strain cdc73, stronger effect = lower value 0.968 | locus YML016C, strain PPZ1, stronger effect = lower value 1 | locus YML032C, strain rad52, stronger effect = lower value 0.987 | locus YML120C, strain ndi1, stronger effect = lower value 1.03 | locus YML124C, strain tub3, stronger effect = lower value 0.993 | locus YMR058W, strain fet3, stronger effect = lower value 1.01 | locus YMR078C, strain ctf18, stronger effect = lower value 1.02 | locus YMR125W, strain sto1, stronger effect = lower value 0.95 | locus YMR129W, stronger effect = lower value 0.979 | locus YMR205C, strain PFK2, stronger effect = lower value 0.933 | locus YMR223W, strain ubp8, stronger effect = lower value 1 | locus YMR231W, strain pep5, stronger effect = lower value 0.977 | locus YMR263W, strain SAP30, stronger effect = lower value 1.01 | [3] 1.01 | locus YNL067W, strain RPL9B, stronger effect = lower value 1 | locus YNL071W, strain lat1, stronger effect = lower value 0.994 | [4] 1.01 | locus YNL183C, strain NPR1, stronger effect = lower value 0.961 | locus YNL209W, strain ssb2, stronger effect = lower value 0.984 | locus YNL233W, strain BNI4, stronger effect = lower value 1.02 | locus YNL248C, strain rpa49, stronger effect = lower value 1.03 | locus YNL250W, strain rad50, stronger effect = lower value 1.01 | locus YNL271C, strain bni1, stronger effect = lower value 0.988 | locus YNL298W, strain CLA4, stronger effect = lower value 0.965 | locus YNL307C, strain MCK1, stronger effect = lower value 1 | locus YNL322C, strain KRE1 (second series), stronger effect = lower value 0.994 | [5] 1 | locus YNR049C, strain mso1, stronger effect = lower value 0.988 | locus YNR052C, strain pop2, stronger effect = lower value 1.02 | locus YOL012C, strain htz1 0.962 | locus YOL147C, strain pex11, stronger effect = lower value 0.997 | locus YOR001W, strain rrp6, stronger effect = lower value 1.02 | locus YOR061W, strain CKA2, stronger effect = lower value 1.01 | locus YOR069W, strain VPS5, stronger effect = lower value 1 | locus YOR070C, strain gyp1, stronger effect = lower value 0.988 | locus YOR080W, strain dia2, stronger effect = lower value 0.985 | locus YOR083W, strain WHI5, stronger effect = lower value 1.01 | locus YOR106W, strain vam3, stronger effect = lower value 1.01 | locus YOR136W, strain idh2, stronger effect = lower value 1.01 | locus YOR144C, strain elg1, stronger effect = lower value 0.985 | locus YOR184W, strain ser1, stronger effect = lower value 0.999 | locus YOR231W, strain MKK1, stronger effect = lower value 0.972 | locus YOR265W, strain rbl2, stronger effect = lower value 0.996 | locus YOR270C, strain vph1, stronger effect = lower value 1.09 | locus YOR290C, strain snf2, stronger effect = lower value 1 | locus YOR316C, strain cot1, stronger effect = lower value 0.995 | locus YPL051W, strain arl3, stronger effect = lower value 1.01 | [6] 1.01 | locus YPL078C, strain atp4, stronger effect = lower value 1.02 | locus YPL106C, strain sse1, stronger effect = lower value 0.966 | locus YPL240C, strain hsp82, stronger effect = lower value 0.98 | locus YPL256C, strain CLN2, stronger effect = lower value 1.02 | locus YPR119W, strain clb2, stronger effect = lower value 0.997 | locus YPR141C, strain kar3, stronger effect = lower value 1 | locus YPR163C, strain tif3, stronger effect = lower value 1 | locus YPR167C, strain met16, stronger effect = lower value 0.984 | strain wtn01, stronger effect = lower value 1.01
